Screening data from PubChem.
IL2 activator: activates IL-2 in a cell-based reporter assay; actives 0.065% (n = 360,000); activation, % (series mostly up to about 46 µM); IL-2 activation reporter assay, cell-based qHTS; stimulated with anti-CD3/CD4/CD28 beads; in transgenic mouse T cells; in the data active means activation above about 50%; inconclusive means mostly about 30% to 49%
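Screening format: compound pinned onto unstimulated transgenic mouse T cells, 60 min incubation, then anti-CD3/anti-CD4/anti-CD28 bead stimulation for 18 hours at 37 degrees C, followed by EGFP and DsRed detection.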
uPA generation: cell surface uPA generation inhibition | cell surface uPA generation assay, qHTS | Potency, µM (doses to about 38.3 µM), usual class: inhibitors | actives 0.31% (n = 330,000) | AID 540303; active means well fitted inhibition curve with a large enough effect; inconclusive means small, poorly fitted or top-dose-only effect; inactive means no such curve, though single readings can be large or run the other way; tested in mouse RAW 264.7 cells; further: nearly all actives have a fitted effect of over 55% in size
TCR activator: T cell receptor activation. 330,000 tested, under 10 active. AID 504894. Potency, µM (top dose mostly 9.22 µM), actives largely listed as activators. primary human leukocytes, anti-CD3, IL-2 HTRF, 48 h
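IL-2 release read by HTRF sandwich (Eu cryptate donor, d2 acceptor, 665 nm emission) after 48 hr exposure of primary human leukocytes to compound together with anti-CD3 beads in the absence of co-stimulatory signals.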
p53 reactivator: mutant p53 re-activation in reporter cells | AID 504706 | Potency, µM (series often up to 92.2 µM), actives largely listed as activators | H1299 p53-A138V BP100-luciferase reporter, luminescence, 24 h | actives 0.063% (n = 320,000); further: nearly all actives have a fitted effect of over 45% in size
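p53-null H1299 cells stably carrying temperature-sensitive p53-A138V and a BP100-luciferase reporter were pinned with compounds (4-point, 1:5 series) and held 24 hrs at 37 deg C. Luminescence was read 10 min after detection reagent.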
BRCA1 expr up: BRCA1 expression activation. actives 1.1% (n = 380,000). Potency, µM (doses to about 46.1 µM), hits mostly activators. MCF7-BRCA1-FFLuc reporter, luminescence, 48 h; response scale: scaled: vehicle 0%, 10 µM genistein 100%; further: nearly all actives have a fitted effect of over 80% in size
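MCF7-BRCA1-FFLuc, 2000 cells/well; 2 h attach, 37 °C/5% CO2; compound 48 h; luciferase substrate 15 min; luminescence end-point. Norm. to genistein 10 microM max activation and DMSO; concentration-response curves fitted.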
Each line names hits and unclear results; the compound was inactive in the other large screens. Rows were chosen to be rich in hits. Some 1.4% of all compounds tested hit in one or more screens of this group. Unless noted, the call rests on the fitted dose curve; in most records, active means well fitted curve in the direction sought with a large enough effect; inconclusive means small, poorly fitted or top-dose-only effect, or another doubt; inactive means no such curve, though single readings can be large; an effect the other way counts as inactive or inconclusive.

CCc1ccc(CNC(=O)CN2C(=O)CSc3c2c(C)nn3-c2ccccc2)cc1	none (no result: IL2 activator, uPA generation, TCR activator, p53 reactivator)
COC(=O)c1cc(Cl)c(NC(=O)C(C)C)cc1OC	none
O=C(O)c1ccc(-c2ccccn2)s1	BRCA1 expr up 10µM
CCC(CO)Oc1cc(NCc2ccc(Cl)cc2Cl)c2ncn(C(C)C)c2c1 (centres undefined)	uPA generation 8.91µM
O=C(N/N=C/c1ccc(Br)cc1)c1ccc(Br)o1	p53 reactivator inconclusive, BRCA1 expr up 7.94µM
O=C1c2ccccc2S(=O)(=O)N1CC1CC(c2ccccc2Cl)=NO1 (centres undefined)	p53 reactivator inconclusive, BRCA1 expr up 5.01µM
COc1ccc(CNC(=O)c2ccc3c(c2)N(Cc2c(F)cccc2Cl)C(=O)CS3)cc1	none (no result: IL2 activator, uPA generation, TCR activator, p53 reactivator)
CCn1c(COc2ccccc2OC)nc2ccccc21	p53 reactivator inconclusive
CCCCN(C(=O)Cc1cccs1)c1nnc(-c2cccnc2)s1	p53 reactivator inconclusive, BRCA1 expr up 3.2µM
COc1cccc(NC(=O)Nc2ccc3c(c2)nc(C)n3C)c1	none
CC(C)c1onc(C(=O)N2CCN(c3ccccc3)CC2)c1[N+](=O)[O-]	none
Cc1cc(Br)ccc1OCC(=O)N1CCCCCC1	none
Cc1ccc(NC(=O)c2cc3c(=O)[nH]c4ccccc4c3n2C)cc1F	none (no result: IL2 activator, uPA generation, TCR activator, p53 reactivator)
COc1ccc2nc(NC(=O)c3ccccc3F)sc2c1	uPA generation 10µM
COC(=O)c1nc(N2CCN(S(=O)(=O)c3ccc(C)cc3)CC2)c2ccccc2n1	none (no result: IL2 activator, uPA generation, TCR activator, p53 reactivator)
C=CC(=O)NN(C)c1ncc(C(F)(F)F)cc1Cl	uPA generation 3.55µM
CC(=O)c1cc(C(=O)Nc2ccc3ccccc3c2)c(C)o1	none
O=C(CCCN1C(=O)/C(=C\c2ccccc2)SC1=S)Nc1cccc(C(=O)O)c1	none
Nc1c(C(=O)Nc2ccc3c(c2)OCCO3)nnn1Cc1cccc(Cl)c1	p53 reactivator inconclusive, BRCA1 expr up 3.16µM
Cc1cnc(C(=O)OCC(=O)Nc2ccc(OCc3ccccc3)cc2)cn1	p53 reactivator inconclusive, BRCA1 expr up 10µM
CCN(CC)C(=O)CCc1nnc(Cc2cccc(C(F)(F)F)c2)o1	BRCA1 expr up 10µM
CCCCCc1ccc(-c2cn(Cc3ccc(C)cc3)nn2)cc1	none
COc1cc(C(=O)OCCc2cc3ccccc3c(=O)o2)cc(OC)c1OC	uPA generation 1.12µM
Cc1cc(N2CCOCC2)nc2ccc(NC(=S)N3CCN(c4ccccc4)CC3)cc12	none
CN(C)c1ccc(C(CNC(=O)c2cccs2)N(C)C)cc1 (centres undefined)	p53 reactivator inconclusive, BRCA1 expr up 13µM
O=C(Nc1ccc(NC(=O)C2CC2)cc1)c1cccs1	BRCA1 expr up 10µM
CCc1ccc(CNc2ccc3c(c2)ncn3C)cc1	p53 reactivator inconclusive, BRCA1 expr up inconclusive (no result: uPA generation)
O=C(Nc1cccc(F)c1)[C@H](CSCc1ccccc1)N1Cc2ccccc2C1=O	none (no result: IL2 activator, uPA generation, TCR activator, p53 reactivator)
O=C(O)c1ccc(COc2ccc([N+](=O)[O-])cc2Cl)cc1	BRCA1 expr up 12.6µM (no result: uPA generation, TCR activator, p53 reactivator)
COc1cc2c(cc1OC)CN(c1ccc3ccccc3n1)CC2	p53 reactivator inconclusive, BRCA1 expr up 11µM
CC(C)Sc1nnc(-c2c[nH]c3ccccc23)n1C	uPA generation inconclusive, p53 reactivator inconclusive, BRCA1 expr up 7.1µM
CCCN(CCC)C(=O)Cn1c(=O)n(Cc2ccc(C(=O)NCCc3ccc(Cl)cc3)cc2)c(=O)c2ccccc21	none (no result: IL2 activator, uPA generation, TCR activator, p53 reactivator)
CC(C)c1ccc(OCC(=O)N2CCCCCC2)c(Br)c1	BRCA1 expr up 10µM
O=C(CCCOc1ccccc1)Nc1ccc(Br)cc1	none (no result: p53 reactivator)
O=C(NCCc1ccc(Cl)cc1)c1ccc(Br)s1	p53 reactivator inconclusive, BRCA1 expr up 3.55µM
O=C(NCCCOc1ccc([N+](=O)[O-])cc1Cl)OCc1ccccc1	none (no result: p53 reactivator)
Cc1ccc(C(=O)Nc2ccc3c(c2)ncn3C)cc1	p53 reactivator inconclusive, BRCA1 expr up inconclusive
CCOC(=O)CCCC(=O)N1CCN(/[N+]([O-])=N/Oc2ccc([N+](=O)[O-])cc2[N+](=O)[O-])CC1	none (no result: IL2 activator, uPA generation, TCR activator, p53 reactivator)
CC(C)c1onc(C(=O)N2CCN(C(c3ccccc3)c3ccccc3)CC2)c1[N+](=O)[O-]	uPA generation 3.16µM
O=C(CCn1cnc(-c2ccccc2)c1-c1ccccc1)N/N=C/c1ccc(O)cc1	uPA generation inconclusive
O=c1oc(-c2ccccc2)nc2sc3c(c12)CCCC3	p53 reactivator inconclusive
N#Cc1ccccc1Cn1cc(/C=N/Nc2ccc([N+](=O)[O-])cn2)c2ccccc21	IL2 activator 74.0
O=C(Cc1ccccc1)Nc1ccc2c(c1)OC1(CCCC1)O2	p53 reactivator inconclusive, BRCA1 expr up 3.98µM
CCc1nc2c(OCc3cccc(Cl)c3)cccn2c1N(C)C(C)=O	IL2 activator 54.6 (no result: uPA generation, TCR activator, p53 reactivator)
CCn1nc(C)c(CCN(C)C(=O)Nc2cc(C)cc(C)c2)c1C	none (no result: IL2 activator, uPA generation, TCR activator, p53 reactivator)
O=C(NC1CC2CCCC(C1)N2C(=O)NC1CCCCC1)c1ccc(F)cc1 (centres undefined)	none
CN(C)c1ccc(C(C[N+](=O)[O-])c2c(N)n(C)c(=O)n(C)c2=O)c(F)c1C#N (centres undefined)	uPA generation inconclusive
O=C(Nc1nc(-c2ccccn2)cs1)c1ccc(Cl)s1	uPA generation inconclusive
N/C(=N\OC(=O)COc1ccccc1)c1ccncc1	BRCA1 expr up 12.6µM
O=[N+]([O-])c1ccc(N/N=C/c2cccs2)nc1	BRCA1 expr up 3.98µM (no result: p53 reactivator)
NC(=O)c1ccc(NC(=O)CSc2cn(CC(=O)N3CCOCC3)c3ccccc23)cc1	none
CCc1ccc(NC(=O)CC2C(=O)OCCN2CC)cc1 (centres undefined)	none (no result: IL2 activator, uPA generation, TCR activator, p53 reactivator)
